# The panel holds about 79,000 compounds, 15% with a hit somewhere; the sample as a whole holds those more often. A number with no mark means an inactive call. Activity calls are given as the source filed them. Rule as the data show it: active = growth inhibition above about 70%; inactive = the rest.
# How the values were obtained:
# [1] = NCI Yeast Anticancer Drug Screen. Data for the mec2-1 strain (AID 157); conditions: S. cerevisiae mec2-1 strain, at 50.0 µM, hits give high values
# Summary of the method: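 Mutant yeast (mec2-1) grown with compound; growth inhibition relative to vehicle control reported.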
# [2] = NCI Yeast Anticancer Drug Screen. Data for the sgs1 mgt1 strain (AID 161);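 also: 0% = growth of cultures given vehicle only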; conditions: S. cerevisiae sgs1 mgt1 strain, at 50.0 µM, hits give high values
# Summary of the method: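 Yeast cells carrying a defined DNA-repair defect were exposed to test compounds. Growth inhibition was measured relative to vehicle-treated controls.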
# [3] = NCI Yeast Anticancer Drug Screen. Data for the cln2 rad14 strain (AID 165);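 also: 0% = growth equal to vehicle treated cultures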; conditions: S. cerevisiae cln2 rad14 strain, at 50.0 µM, hits give high values
# Summary of the method: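 Readout is yeast growth inhibition versus vehicle-treated controls, using a strain with cln2 and rad14 alterations exposed to compound.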
# [4] = NCI Yeast Anticancer Drug Screen. Data for the bub3 strain (AID 167); conditions: S. cerevisiae bub3 mutant strain, at 50.0 µM, hits give high values
# Summary of the method: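 Readout: yeast growth inhibition, expressed relative to vehicle-only wells. The test organism is a mutant strain from a panel with lesions in DNA repair or checkpoint genes.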
# [5] = NCI Yeast Anticancer Drug Screen. Data for the mlh1 rad18 strain (AID 175); conditions: S. cerevisiae mlh1 rad18 strain growth inhibition; at 50.0 µM; hits give high values
# Summary of the method: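 Genetically defined yeast (DNA repair-deficient) exposed to compounds; growth inhibition determined relative to vehicle.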
SMILES,growth inhibition [1],growth inhibition [2],growth inhibition [3],growth inhibition [4],growth inhibition [5]
Nc1nc(Nc2ccccc2)nc(SCc2ccccc2)n1,5.45%,-5.5%,-33.5%,0.15%,13.7%
CCOC(=O)C(C(=O)OCC)=C1N[C@H](C(=O)OCC)CS1,-17.5%,-15.8%,13%,-6.7%,-22.8%
CN1CCS(=O)(=O)C2CCCCC2C1=O (stereo not given),-13.4%,4.85%,11.8%,10.5%,1.1%
CC(=O)Oc1nnc(OC(C)=O)c2cc(N)ccc12,-18.3%,4.45%,-1.2%,9.9%,0.75%
CN(C)S(=O)(=O)N(C)C,6.4%,15.4%,6.1%,-8.45%,26.2%
NNS(=O)(=O)c1ccc(/C=C2\NC(=O)NC2=O)cc1,1.5%,-17.2%,13.2%,-26.4%,23.9%
c1csc(C2=NCCC2)c1,-6.65%,6.35%,36.5%,31.6%,3.3%
CC(=O)Nc1c(Cl)cc(N)cc1Cl,-23.4%,2.3%,9.85%,-16.4%,4.3%
CC(C)=NNC(=O)c1ccc([N+](=O)[O-])cc1,0.95%,2.1%,5.1%,3.65%,10.4%
CC(=O)c1cccc(NC(=O)C(=O)C(C(=O)NN)c2ccccc2)c1 (stereo not given),11.1%,-5.2%,4.2%,23%,15.9%
CCOC(=O)CCC(NC(=O)c1ccc(OCc2ccc3nc(OC)c(OC)nc3c2)cc1)C(=O)OCC (stereo not given),-17.9%,-21.6%,5%,-4.75%,13.2%
CC(=O)Oc1ccccc1C=C(C(=O)O)C(=O)O,-11.5%,-8.1%,-20.7%,-9.2%,-10.9%
O=C[C@@H](CO)O[C@H](C=O)c1c[nH]c(=O)[nH]c1=O,-13.2%,-23.9%,-10.5%,-36.5%,-54.5%
O=C(CN1CCN(c2ccccc2)CC1)N1CCc2c([nH]c3ccccc23)C1c1cccnc1 (stereo not given),-19.8%,-19.6%,28.6%,4.35%,-21.6%
COC(=O)c1cc([N+](=O)[O-])cc2ccccc12,-24.6%,19.1%,11.3%,23.1%,0.65%
N#C/C(=C1/Sc2c(nc[nH]c2=O)N1c1ccccc1)c1nc2ccccc2[nH]1,-14.4%,-51.9%,-8.1%,-40%,-41.9%
O=C(/C=C/c1ccc(OCCCCCCCCCCOc2ccc(/C=C/C(=O)c3ccc(Cl)cc3)cc2)cc1)c1ccc(Cl)cc1,-1.45%,-15.3%,16.1%,22.5%,15.6%
Cc1cc(C)c(CSc2cc(N)nc(N)c2N)c(C)c1,9.3%,1.25%,5.9%,6.9%,48.2%
C=C(CCC(Cl)C(O)CO)[Si](C)(C)C (stereo not given),-19.2%,52%,45.3%,49.2%,48.6%
O=C(/C=C/CC(O)(c1ccccc1)c1ccccc1)Nc1ccccc1Cl,-25.9%,-4.85%,2.5%,10.1%,-10.2%

SMILES,growth inhibition [1],growth inhibition [2],growth inhibition [3],growth inhibition [4],growth inhibition [5]
COc1ccc(Cc2cn(C)cc(Cc3ccc(OC)cc3)c2=O)cc1,0.8%,7.15%,-7.45%,-1.2%,-4.45%
O=[N+]([O-])c1ccc(Nc2ccc(Cl)cc2)c2nonc12,-7.9%,25.7%,18.4%,8.85%,23.4%
COc1cc(C(C)O)c[n+](CCC2CNc3ccccc32)c1 (stereo not given),-2.2%,5.8%,18.6%,6.45%,-21.1%
COc1cc2c(cc1OC)C1c3ccccc3CCCN1CC2 (stereo not given),-4.5%,-57.5%,0.55%,-23.6%,-27%
N#Cc1cc(F)c(N)c(F)c1,7.95%,2.2%,9.95%,-0.35%,3.8%
O=C(Nc1nc(=S)c2c(ncn2CCO)[nH]1)c1ccccc1,-14%,8.6%,12.9%,4.7%,-0.7%
COc1ccccc1NC(=O)C1=C(C)NC(C)=C(C(=O)Nc2ccccc2OC)C1c1ccco1,-8.65%,20.4%,4.3%,29.4%,-11.9%
CCCCN=C=NCCC[N+](C)(C)C,7.2%,0.9%,10%,2.8%,8.2%
CO[C@@H]1C2C3c4ccccc4C(c4ccccc43)C2[C@H](OC)[C@H]2OC(c3ccccc3)O[C@H]21 (stereo not given in full),-14.9%,7.15%,10%,2.15%,-2.65%
O=[N+]([O-])CC1(O)CCCCC1,9.05%,11.2%,7.95%,-0.65%,0.9%
CN(C)Cc1ccc2ccccc2c1,7.1%,9.95%,-39.1%,6.85%,-14.3%
CN(C)c1ccc([N+](=O)[O-])c2c1CCC2,-4.55%,7.25%,5.6%,6.85%,6.55%
CC(C)(C)c1ccc(OS(=O)(=O)c2ccc(Cl)c(Cl)c2)cc1,17.4%,0.35%,31.6%,6.8%,-4.85%
COCC(O)CC#N (stereo not given),4%,-3.65%,7.65%,9.65%,3.9%
O=C(Cc1ccccc1)N/N=C(/c1nc2ccc([N+](=O)[O-])cc2[nH]c1=O)C(O)c1ccco1 (stereo not given),-9.75%,-4.85%,-79.2%,-6.25%,-2.8%
c1ccc2cc(-c3csc4ccccc34)ccc2c1,-16.4%,17.1%,-8.05%,15.4%,9.15%
CCCCSCCOC(=O)Nc1ccc(Cl)cc1,99.3% (active),98% (active),95.7% (active),99.3% (active),98.8% (active)
COc1cccc(CC2C(=O)N=C(NC(C)=O)N2C)c1OC(C)=O (stereo not given),-7.4%,-23.6%,-11.7%,-5.65%,-31.2%
NCC1OC(n2cnc3c(N)ncnc32)CC1O (stereo not given),-2.75%,-17.8%,0.65%,-28.6%,-7.85%
COC(=O)c1nc(N)[nH]c(=O)c1-c1ccc(Cl)cc1,-21.9%,-10.9%,14.8%,-12.7%,-47.8%

# Reference: PubChem BioAssay (NCI)
